This note sets out measurements from PubChem BioAssay (NCATS).

Results filed as inconclusive are left out. A number with no mark means an inactive call. Active and inactive are the calls of the source. Calls come from the whole dose curve; as a rule, active = well fitted curve in the direction sought with a large enough effect; inconclusive = small, poorly fitted or top-dose-only effect, or another doubt; inactive = no such curve, though single readings can be large; an effect the other way counts as inactive or inconclusive.

Assay [1] relates to Tov112D. Description: Primary qHTS to identify gynecologic anti-cancer compounds using libraries of approved drugs and bioactive compounds (AID 1345084). Note: nearly all actives have a fitted effect of over 55% in size. The following applies: Gynecologic cancer cell panel viability, ATPlite luminescence, 48 h; series mostly up to 57.5 µM. The method in brief:
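Cell viability after 48 h drug treatment, ATPlite luminescence readout; five doses.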
In general terms: In qHTS, concentration-response curves come from the screen itself.

Assay [2] in a line: Drug repurposing screens with cells derived from glioblastoma tumor samples (AID 1345199). Note: nearly all actives have a fitted effect of over 40% in size. The settings on record: GBM patient neurospheres viability, ATP luminescence, 48 h. The method in brief:
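Four patient lines of CD133+ GBM neurospheres were screened at several concentrations; hits were retested in those lines plus three slower-growing GBM lines, using 48-hour treatment and ATP-based viability.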

Assay [3] can be described thus: qHTS assay to identify inhibitors of the type 1 interferon - major histocompatibility complex class I in skeletal muscle: Counter screen cell viability and HiBit confirmation (AID 1347412). Note: nearly all actives have a fitted effect of over 60% in size. The following applies: iHSKM muscle cells + IFN-b, HiBiT or CellTiter-Glo, 24 h. The method, boiled down: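 HLA-B*08:01–HiBiT knock-in immortalized human myoblasts (C25cl48) stimulated with 4.0 ng/ml human IFN-beta and dosed with compound in a 12-point 1:3 titration (top final 46 uM). After 24 hrs at 37 C, HiBiT lytic luminescence or CellTiter Glo ATP read out.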
% is set by controls: 0 for no effect and ±100 for the full control effect; potency is the fitted concentration of half-maximal effect.

`Cn1cc(-c2ccc3c(c2)CCN3C(=O)Cc2cccc(C(F)(F)F)c2)c2c(N)ncnc21`: the Potency result in assay [1] was “inactive”.
As for `C=C(NC(=O)C(=C)NC(=O)c1csc(C2=NC3c4csc(n4)C4NC(=O)c5csc(n5)C(C(C)(O)C(C)O)NC(=O)C5CSC(=N5)/C(=C/C)NC(=O)C(C(C)O)NC(=O)c5csc(n5)C3(CC2)NC(=O)C(C)NC(=O)C(=C)NC(=O)C(C)NC(=O)C(C(C)CC)NC2C=Cc3c(C(C)O)cc(nc3C2O)C(=O)OC4C)n1)C(N)=O` (stereo unspecified), the Potency result in assay [1] is “inactive”.
On the same count and under the same terms, the result for `CO[C@H]1[C@@H](O)[C@H](O[C@H]2CC[C@@]3(C)C(CCC4C3CC[C@]35COC6(COC(=O)C6)C3CCC45O)C2)O[C@@H](C)[C@@H]1OC1OC(CO)C(OC2OC(CO)C(O)C(O)C2O)C(O)C1O` (stereo partly specified) reads 2.82 µM (active); that for `C=C1C(=O)O[C@H]2C[C@@H](C)[C@@H]3CCC(=O)[C@@]3(C)C[C@H]12`, “inactive”; that for `CNC(C)C(=O)NC(C(=O)N1CCCC1C(=O)Nc1snnc1-c1ccccc1)C1CCCCC1` (stereo unspecified), “inactive”.
Still for that read-out and setting: the value for `CC(O)(C(=O)O)C1CCC2(C)C1CCC1(C)C2CCC2C3(C)CCC(O)C(C)(COC4OC(CO)C(O)C(O)C4O)C3CCC21C` (stereo unspecified) was 8.91 µM (active).
Still for that read-out and setting: the result for `O=C(Nc1nc2cc(C(F)(F)F)cc(NC3CC3)n2n1)c1cccnc1` reads 7.94 µM (active).
For `C=C1C(=O)O[C@@H]2C3C(=C(C)[C@@H](O)[C@@H](OC(=O)/C(=C/C)COC(C)=O)[C@@H]12)C(=O)[C@H]1O[C@@]31C` (stereo partly specified), in assay [1], the Potency was 12.6 µM (active).
Still for that read-out and setting: the result for `CN(C)CC1CCn2c(c(C3=C(c4cn(C)c5ccccc45)C(=O)NC3=O)c3ccccc32)C1` (stereo unspecified) reads “inactive”; that for `CCC(CC)C(c1ccc(Nc2nc3ccccc3s2)cc1)n1cncn1` (stereo unspecified), 22.4 µM (active).
The same measure, in the same setting: the value for `C=CC(=O)N1CCCC(n2nc(-c3ccc(Oc4ccccc4)cc3)c3c(N)ncnc32)C1` (stereo unspecified) was “inactive”; that for `C[C@H]1[C@H](/C=C/c2ccc(-c3ccccc3C#N)cn2)[C@@H]2[C@@H](C)OC(=O)[C@@H]2C[C@@H]1C` was 20 µM (active); that for `CCN(CC)C(=O)c1ccc(Nc2nc(OCC3CCCCC3)c3[nH]cnc3n2)cc1` was “inactive”.
`C=C1C(=O)O[C@H]2CC(=C)[C@H]3CC[C@@](C)(O)[C@@H]3CC12` (stereo partly specified): in assay [1], the Potency entry is “inactive”.
The same measure, in the same setting: the result for `COc1ccccc1S(=O)(=O)Nc1ccc2c(c1)CN(C)C(=O)N2` reads “inactive”; that for `C=C1/C(=C/C=C2\CCC[C@]3(C)[C@@H]([C@H](C)CC[C@@H](O)C(C)(C)O)CC[C@@H]23)C[C@@H](O)C[C@@H]1O`, “inactive”.
For `COc1cc2ncnc(Nc3ccc(O)c(Br)c3)c2cc1OC`, in assay [1], the Potency entry was “inactive”.
Same read-out and setting: the value for `Nc1nc(Cl)nc2c1ncn2C1OC(CO)C(O)C1F` (stereo unspecified) was 0.398 µM (active); that for `N#Cc1ccc(O[C@@H]2c3ccccc3C[C@H]2N2CCC[C@@H](N)C2)c(Cl)c1` was “inactive”; that for `Fc1ccc(-c2nc(C3CCNCC3)sc2-c2ccnc(NC3CC3)n2)cc1` was “inactive”.
Same read-out and setting: the result for `C=C1CO[C@@]2(O[C@H]3CC4C5CC=C6C[C@@H](O)C[C@@H](O[C@@H]7OC[C@H](O)[C@H](O[C@@H]8OC[C@@H](O)[C@H](O)[C@H]8O)[C@H]7O[C@@H]7O[C@@H](C)[C@H](OC(C)=O)[C@@H](OC(C)=O)[C@H]7OC(C)=O)[C@]6(C)C5CC[C@]4(C)[C@@H]3[C@@H]2C)[C@@H](O)[C@H]1OC1OC(C)C(O)C(O)C1O` (stereo partly specified) reads 3.55 µM (active).
Regarding `CNS(=O)(=O)c1ccccc1Nc1nc(Nc2ccc(N3CCN(C)CC3)cc2OC)ncc1Br`, the Potency in assay [1] is 12.6 µM (active).
For the compound `CCCCCCCC(=O)CC[C@@H]1[C@@H](C/C=C\CCCC(=O)OC(C)C)[C@@H](O)C[C@H]1O`, the Potency in assay [2] (tumour line A) is 11.2 µM (active); in assay [2] (tumour line D) it was 15.8 µM (active).
On to `CCCCCCCCCCCCCCCC(=O)O[C@@H]1CC(C)=C(/C=C/C(C)=C/C=C/C(C)=C/C=C/C=C(C)/C=C/C=C(C)/C=C/C2=C(C)C[C@@H](OC(=O)CCCCCCCCCCCCCCC)CC2(C)C)C(C)(C)C1`, for which the Potency in assay [2] (tumour line A) is 11.2 µM (active).
In the case of `Cc1cc(-n2c(=O)[nH]c(=O)n(C)c2=O)ccc1Oc1ccc(S(=O)(=O)C(F)(F)F)cc1`, the Potency in assay [2] (tumour line C) was 20.6 µM (active).
Regarding `CN1CCN(C2CCN(C(=O)Nc3cc(Oc4ccc(NC(=O)C5(C(=O)Nc6ccc(F)cc6)CC5)c(F)c4)ccn3)CC2)CC1`, the Potency in assay [3] (HiBiT) was 4.97 µM (active); in assay [3] (Viability) it was 14 µM (active).
Regarding `C[C@H](Nc1ncnc2nc[nH]c12)c1cc2cccc(Cl)c2c(=O)n1-c1ccccc1`, the activity change, negative = inhibition in assay [3] (Viability, at 45.9 µM (top of the series)) was -19.3%.
In the case of `CCOC(=O)Nc1ccc2c(c1)N(C(=O)CN(C)C)c1ccccc1CC2`, the activity, negative = cell killing in assay [2] (at 99.2 µM (top of the series), tumour line C) is -30.7%. In assay [2] (tumour line D), the Potency was 56.2 µM (active).
